# In the library only some 19% were active in any assay of this set; here they are far more common.
# TDP1 inh: blocks human tyrosyl-DNA phosphodiesterase 1; recombinant TDP1, AlphaScreen DNA substrate cleavage; 350,000 compounds, 0.28% hits; Potency, µM (series often up to 130 µM), inactives show top-dose activity change, negative = inhibition, usual class: inhibitors; note: potency is the fitted concentration of half-maximal effect; nearly all actives have a fitted effect of over 40% in size
# Target sequence (Q9NUW8 whole entry, looked up): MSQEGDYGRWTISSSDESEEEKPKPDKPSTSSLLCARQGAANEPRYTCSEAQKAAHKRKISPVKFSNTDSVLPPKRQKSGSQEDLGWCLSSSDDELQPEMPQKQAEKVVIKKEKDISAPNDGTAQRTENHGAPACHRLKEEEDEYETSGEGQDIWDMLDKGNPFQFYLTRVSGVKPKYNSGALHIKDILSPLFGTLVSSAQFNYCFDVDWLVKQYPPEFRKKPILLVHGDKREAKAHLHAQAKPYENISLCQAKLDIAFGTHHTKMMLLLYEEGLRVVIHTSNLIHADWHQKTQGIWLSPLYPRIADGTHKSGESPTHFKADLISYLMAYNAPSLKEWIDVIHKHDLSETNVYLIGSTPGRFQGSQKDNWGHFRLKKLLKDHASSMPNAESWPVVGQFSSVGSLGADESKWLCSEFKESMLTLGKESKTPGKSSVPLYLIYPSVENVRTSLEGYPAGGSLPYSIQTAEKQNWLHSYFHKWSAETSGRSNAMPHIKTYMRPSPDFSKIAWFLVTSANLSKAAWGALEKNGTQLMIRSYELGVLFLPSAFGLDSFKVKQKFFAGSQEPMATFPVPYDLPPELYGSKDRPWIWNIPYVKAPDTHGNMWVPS
#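 Steps: enzyme plus compound, 15 min RT; add biotin/phosphotyrosine-FITC oligonucleotide (15 nM final), react 5 min; add donor/acceptor beads (10 ug/ml final), 10 min; read AlphaScreen. Tdp1 at 1 nM final.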
# ELG1 DNA repair: inhibitors of ELG1-dependent DNA repair in HEK293T cells; HEK293T ELG1-luciferase reporter, luminescence, 16 h; DNA damage induced by 5-fluorouridine; Potency, µM (doses to about 46.1 µM), for the others: top-dose activity change, negative = inhibition, hits mostly inhibitors; 330,000 compounds, 2.3% hits; note: potency is the fitted concentration of half-maximal effect; nearly all actives have a fitted effect of over 55% in size
#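 Reporter activity after DNA damage by 5-fluorouridine is monitored. Compound-treated cells incubate 16 hr at 37 °C, then ONE-Glo is added for 30 min before luminescence reading.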
# Giardia killer: kills Giardia lamblia | Giardia lamblia trophozoite viability | activity change, % at 7.66 µM, hits read low | 340,000 compounds, 0.15% hits; in the data active = activity change below about -80%; inconclusive = between about -30% and that limit;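 note: parasites exposed to compound for two days anaerobically before the ATP read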
#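 ATP-content bioluminescence gauges trophozoite survival. Cells (100/well) receive compound and incubate anaerobically for 48 hrs at 37 deg C; detection reagent follows for 15-30 min at room temperature.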
# IL-1B inflam inh: inflammasome signaling inhibition, IL-1 beta readout | activity change, % at 57.5 µM | 360,000 compounds, 4.7% hits | THP-1 LPS/ATP IL-1B secretion, AlphaLISA, 16 h; hits give low values; in the data active = activity change below about -50%; inconclusive = mostly about -30% to -49%
#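 THP-1 cells pretreated 1 hr with compounds (up to 57.5 uM final), then stimulated with LPS (250 ng/mL final) plus ATP (1.25 mM final); secreted IL-1B measured by AlphaLISA after 16 hr, decreased signal indicating inhibition.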
# DT40 TDP1 CPT: DT40-hTDP1 cell growth loss with CPT | chicken DT40 Tdp1-/-;hTDP1 cells + 20 nM CPT, ATP luminescence, 48 h | Potency, µM (series often up to 46.2 µM), for the others: at the top dose activity change, negative = growth inhibition, hits mostly inhibitors | 420,000 compounds, 12% hits; note: potency is the fitted concentration of half-maximal effect; nearly all actives have a fitted effect of over 55% in size
#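 Chicken DT40 Tdp1-/- cells complemented with human TDP1, 400 cells/well, exposed to compounds plus 20 nM camptothecin for at least 48 h at 37 C; viability read as ATP content by CellTiter-Glo luminescence.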
# TDP1 cell noCPT: qHTS for Inhibitors of human tyrosyl-DNA phosphodiesterase 1 (TDP1): qHTS in cells in absence of CPT; DT40 Tdp1-/- hTDP1 cells, no CPT, ATP luminescence, 48 h; Potency, µM (series often up to 46.2 µM), for inactives: at the top dose activity change, negative = growth inhibition, actives largely listed as inhibitors; 420,000 compounds, 15% hits; note: potency is the fitted concentration of half-maximal effect; nearly all actives have a fitted effect of over 55% in size
#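 Readout: luminescence from CellTiter-Glo after 30 min in the dark at RT. Cells: DT40 Tdp1-/- with stable hTDP1, 400/well. Exposure: compounds alone, ≥48 hr, 37 °C.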
# Active calls of the source: *; i = inactive; ? = inconclusive; . = not tested or not shown; [ ] = remark or other dose. Unless noted, calls come from the whole dose curve; as a rule, active = well fitted curve in the direction sought with a large enough effect; inconclusive = small, poorly fitted or top-dose-only effect, or another doubt; inactive = no such curve, though single readings can be large; an effect the other way counts as inactive or inconclusive. % is set by controls: 0 for no effect and ±100 for the full control effect.
SMILES,TDP1 inh,ELG1 DNA repair,Giardia killer,IL-1B inflam inh,DT40 TDP1 CPT,TDP1 cell noCPT
O=C(Nc1ccc(F)cc1F)C1CCN(c2ncnc3c2sc2cccc(F)c23)CC1,.,3%,0,27,6.5µM*,16µM*
COC(=O)c1ccc(N=NN2CCCCCC2)cc1,-8%,?,-17,-63*,1%,2%
CCc1ccc2oc(-c3ccc(C)c(NC(=O)COc4ccc(Cl)cc4)c3)nc2c1,.,.,.,.,6%,3%
CCN1CCc2c(C#N)c(N3CCOCC3)nc(NCc3ccccc3)c2C1,3%,?,0,44,?,?
O=C1C(Cl)=C(N2CCCCC2)C(=O)N1c1ccccc1Cl,-9%,12%,-15,41,?,-24%
CC(C)C[C@@H](CO)N(Cc1ccccc1)S(=O)(=O)N(Cc1ccccc1)[C@H](CO)CC(C)C,-2%,?,-14,-79*,13µM*,13µM*
Cc1cccc(S(=O)(=O)Nc2cccc(-c3ccc(N4CCCCC4)nn3)c2)c1,3%,.,5,.,?,?
CCCc1c(C(=O)N/N=C(\C)c2cc(C)sc2C)nnn1-c1nonc1N,.,.,.,-19,?,18µM*
COc1ccc(C(=O)CN2C(=O)N(c3cc(C)cc(C)c3)S(=O)(=O)c3ccccc32)cc1,1%,.,.,.,?,?
COc1ccc(OC2C(O)COC2/C=C/C#Cc2ccc(F)cc2F)cc1 (centres undefined),4%[21 µM],.,.,.,.,.
CCN1CCN(Cc2c(O)ccc3oc(C)c(C(=O)Nc4cccc(Cl)c4C)c23)CC1,4%,.,.,.,8.2µM*,21µM*
CCN1C(=O)/C(=C\C(=O)c2cccs2)c2cc(Br)ccc21,8%,-8%,5,-7,13µM*,15µM*
COc1ccc(CNC(=O)Nc2nc(C(N)Cc3ccc(F)cc3)cs2)cc1 (centres undefined),.,.,.,?,?,16µM*
CCc1cccc(C)c1N=Cc1c(O)c2ccccc2oc1=O,.,9%,20,-1,-25%,-3%
CCc1nc2c(OCc3ccc(F)c(F)c3)cccn2c1N(C)C(=O)C1CC1,.,.,.,10,21µM*,?
O=C(NC1CCCC1)c1cc(=O)[nH]c2ccccc12,.,28%,39,-2,-5%,-12%
Fc1ccccc1COc1cccc(/C=N/n2cnnc2)c1,-2%,-17%,-30,-7,-34%,3%
COc1ccc(CCNc2ncnc3c2c(C)c(C)n3CCCN(C)C)cc1OC,.,8%,4,-20,-36%,?
CCn1c(O)c(/C=C2\C=Nc3ccccc32)sc1=Nc1ccccc1,-5%,?,-6,8,10µM*,12µM*
CCOc1cc(-c2sc(Nc3ccc(CC)cc3)n[n+]2-c2ccccc2)ccc1OC,2%,?,-2,2,16µM*,18µM*
COc1ccc2c(c1)-c1c(ssc1=S)C(C)(C)N2S(=O)(=O)c1ccc(C)cc1,11%,11%,9,10,15µM*,5.2µM*
Cc1ccc(NS(=O)(=O)c2cccc(C(=O)NCC(c3ccco3)N3CCCCC3)c2)cc1 (centres undefined),5%,-23%,14,7,26µM*,?
Nc1nc(N)c2nc(-c3ccccc3)c(N)nc2n1,8%,?,14,41,15µM*,2.1µM*
Cc1sc2nc(CN(C(=O)NC3CCCCC3)C3CCCC3)[nH]c(=O)c2c1C,-4%,21µM*,-4,-1,?,16µM*
O=C(NCCCN1CCC(Cc2ccccc2)CC1)c1ccc(CS(=O)c2ccccc2Cl)o1 (centres undefined),.,.,.,-23,23µM*,21µM*
SMILES,TDP1 inh,ELG1 DNA repair,Giardia killer,IL-1B inflam inh,DT40 TDP1 CPT,TDP1 cell noCPT
O=S(=O)(Nc1ccc2c(c1)nc1n2CCN(Cc2ccccc2)C1)c1ccc(Cl)cc1,8%,?,-16,-55*,18µM*,15µM*
CCC1CCc2sc(C(=O)NC3CCN(Cc4ccccc4)CC3)cc2C1 (centres undefined),8%[0.505 µM],-15%,-6,-74*,21µM*,13µM*
CC(SC1=NCCS1)C(=O)Nc1nnc(-c2ccc(Cl)cc2)s1 (centres undefined),8%,?,10,?,15µM*,21µM*
CCOc1cc(-c2cc(-c3ccc(C)o3)nc(N)c2C#N)ccc1O,-2%,16µM*,-2,-17,16µM*,16µM*
O=C(Cn1cc[n+](Cc2ccccc2)c1)c1ccc([N+](=O)[O-])cc1,-1%,15µM*,-15,-72*,3.7µM*,2.6µM*
CN(C)c1ncc(S(=O)(=O)c2ccc(Cl)cc2)c(-c2ccccc2)n1,4%,-12%,-5,22,?,?
N#Cc1ccc(OCC(=O)Nc2ccc(S(=O)(=O)N3CCOCC3)cc2)cc1,0%,-2%,3,-4,-3%,-29%
O=C(OCC#CCSc1nnc(-c2cccc3ccccc23)o1)c1sccc1Cl,-1%,.,.,.,.,.
Cc1ccc(C2=NN(C(=O)c3ccco3)C(O)(C(F)(F)F)C2)cc1 (centres undefined),0%,-19%,24,-66*,?,?
COc1cc(CN2CCC(Cc3ccccc3)CC2)c([N+](=O)[O-])cc1OC,.,?,-7,-7,21µM*,?
Cc1ccc(/C=C/C(=O)OC(C)C(=O)Nc2ccc(Cl)cn2)o1 (centres undefined),2%,-1%,-18,i,13µM*,16µM*
CCCNC(=O)C[C@@H]1C[C@H]2c3cc(NC(=O)c4ccc5c(c4)OCO5)ccc3O[C@H]2[C@@H](CO)O1,.,.,.,23,23µM*,15µM*
COC(=O)c1c(NC(=O)Cc2cccs2)sc(C(=O)N2CCCCC2)c1C,0%[56.1 µM],26µM*,1,23,?,-24%
C=C1C(=O)OC2C[C@@]3(C)CCCC(C)C3=CC12 (some centres undefined),-6%[56.1 µM],.,.,.,?,10µM*
CCOC(=O)c1cccc(NC(=O)C2CCCN(S(=O)(=O)c3ccc4c(c3)oc(=O)n4C)C2)c1 (centres undefined),1%,.,.,.,?,?
COc1cc2c(cc1O)CCN(C(=O)c1ccco1)C2C (centres undefined),6%,5%,12,-6,-29%,?
Cc1ccc(Cn2ncc3c(N4CCN(c5ccc(C)cc5)CC4)ncnc32)cc1,4%,-20%,3,35,-25%,?
N#CCCn1nc(-c2ccc(Br)cc2)cc1Nc1ccccc1NC(=O)C(F)(F)F,-1%,?,-12,-78*,?,?
O=C(O)c1ccccc1C(=O)OCc1c(-c2ccccc2)ncc2ccccc12,0%,-5%,5,39,?,-13%

# Source: PubChem BioAssay (National Center for Advancing Translational Sciences (NCATS))
